Measurements published in PubChem BioAssay (NCI).
About 83,000 compounds went through this panel and 20% of them were active in at least one assay; those are over-represented in the sample as a whole.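 96-well plates, one dose, 48 hours. Percent growth reported; active if below 10.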 Active and inactive are the calls of the source.

What was measured:
Assay in all cases: NCI-60 one-dose screen, 48 h (100 = growth as untreated, 0 = no growth, -100 = all killed)
Conditions in all cases: 10 µM unless noted
HCT-15 colon = system: HCT-15 colon
HT29 colon = system: HT29 colon
SNB-75 CNS = system: SNB-75 CNS
SNB-19 CNS = system: SNB-19 CNS
U251 CNS = system: U251 CNS
SK-MEL-5 melanoma = system: SK-MEL-5 melanoma
UACC-62 melanoma = system: UACC-62 melanoma
LOX IMVI melanoma = system: LOX IMVI melanoma
SK-MEL-28 melanoma = system: SK-MEL-28 melanoma
SK-MEL-2 melanoma = system: SK-MEL-2 melanoma
EKVX NSCLC = system: EKVX NSCLC
SN12C renal = system: SN12C renal
UO-31 renal = system: UO-31 renal
TK-10 renal = system: TK-10 renal
ACHN renal = system: ACHN renal
CAKI-1 renal = system: CAKI-1 renal
A498 renal = system: A498 renal
CCRF-CEM leukemia = system: CCRF-CEM leukemia
MOLT-4 leukemia = system: MOLT-4 leukemia
PC-3 prostate = system: PC-3 prostate

Measured: growth

CNC(=O)c1cc(Oc2ccc3nc(NC(C)=O)sc3c2)ccn1
inactive: HCT-15 colon 106% | HT29 colon 110% | SNB-75 CNS 84.4% | SNB-19 CNS 106% | U251 CNS 98.4% | SK-MEL-5 melanoma 101% | UACC-62 melanoma 98.8% | LOX IMVI melanoma 93.2% | SK-MEL-28 melanoma 105% | SK-MEL-2 melanoma 94.9% | EKVX NSCLC 97.8% | SN12C renal 106% | UO-31 renal 95% | TK-10 renal 104% | ACHN renal 104% | CAKI-1 renal 89.2% | A498 renal 106% | CCRF-CEM leukemia 94.7% | MOLT-4 leukemia 90.4%

OCCOCCN(Cc1ccccn1)Cc1cc(I)cc(I)c1O
inactive: HCT-15 colon 24.2% | HT29 colon 98.5% | SNB-75 CNS 99.9% | SNB-19 CNS 94.7% | U251 CNS 83.5% | PC-3 prostate 75.5% | SK-MEL-5 melanoma 93.9% | UACC-62 melanoma 94.8% | SK-MEL-28 melanoma 95.4% | EKVX NSCLC 87.7% | SN12C renal 89.8% | UO-31 renal 42.9% | TK-10 renal 58.9% | ACHN renal 41.2% | CAKI-1 renal 23.7% | A498 renal 89.9% | CCRF-CEM leukemia 81.9% | MOLT-4 leukemia 86.2%

C=C1C(=O)O[C@H]2[C@H]1CC/C(COC(=O)CCSCCC(=O)OC/C1=C/CC[C@@]3(C)O[C@H]3[C@H]3OC(=O)C(=C)[C@@H]3CC1)=C\CC[C@@]1(C)O[C@@H]21
active: HCT-15 colon -6.34% | HT29 colon -9.93% | U251 CNS 6.76% | UACC-62 melanoma -67% | LOX IMVI melanoma -79.3% | SK-MEL-28 melanoma -35.6% | SN12C renal 0.113% | UO-31 renal -49.4% | TK-10 renal -3.89% | ACHN renal -12% | CAKI-1 renal 4.51% | CCRF-CEM leukemia -24.8% | MOLT-4 leukemia -25.7%
inactive: SNB-75 CNS 48.6% | SNB-19 CNS 55% | SK-MEL-5 melanoma 54.3% | SK-MEL-2 melanoma 23.8% | EKVX NSCLC 12% | A498 renal 69.8%

CCN(CC)C(=S)SC(SC(=S)N(CC)CC)C(=O)c1nnn(-c2ccc([N+](=O)[O-])cc2)c1C
inactive: HCT-15 colon 99% | HT29 colon 87.3% | SNB-75 CNS 107% | SNB-19 CNS 90.8% | U251 CNS 81.5% | SK-MEL-5 melanoma 76.7% | UACC-62 melanoma 86.5% | LOX IMVI melanoma 89% | SK-MEL-28 melanoma 104% | SK-MEL-2 melanoma 91.6% | EKVX NSCLC 97.2% | SN12C renal 96.4% | UO-31 renal 80.5% | TK-10 renal 107% | ACHN renal 98.7% | CAKI-1 renal 89.5% | A498 renal 67.3% | MOLT-4 leukemia 92.5%

Cc1cc(=O)[nH]c2c(C#N)cnn12
inactive: HCT-15 colon 107% | HT29 colon 104% | SNB-75 CNS 100% | SNB-19 CNS 98.1% | U251 CNS 102% | SK-MEL-5 melanoma 99.4% | UACC-62 melanoma 90.7% | LOX IMVI melanoma 101% | SK-MEL-28 melanoma 105% | EKVX NSCLC 97% | SN12C renal 97.4% | UO-31 renal 83.8% | TK-10 renal 101% | ACHN renal 98.8% | CAKI-1 renal 93.6% | A498 renal 93.1% | CCRF-CEM leukemia 101% | MOLT-4 leukemia 105%

O=C(/C=C/c1ccccc1)c1cccc(OCCCOc2cccc(C(=O)/C=C/c3ccccc3)c2)c1
inactive: HCT-15 colon 57.4% | HT29 colon 52.4% | SNB-75 CNS 93.9% | SNB-19 CNS 85.7% | U251 CNS 64.3% | SK-MEL-5 melanoma 100% | UACC-62 melanoma 87.3% | LOX IMVI melanoma 58.1% | SK-MEL-28 melanoma 102% | SK-MEL-2 melanoma 101% | EKVX NSCLC 103% | SN12C renal 94.2% | UO-31 renal 74.2% | TK-10 renal 107% | ACHN renal 102% | CAKI-1 renal 86.4% | A498 renal 92% | CCRF-CEM leukemia 76.5% | MOLT-4 leukemia 86.9%

N#Cc1cccc(F)c1
inactive: HCT-15 colon 97.8% | HT29 colon 104% | SNB-75 CNS 127% | SNB-19 CNS 94.4% | U251 CNS 110% | SK-MEL-5 melanoma 107% | UACC-62 melanoma 102% | LOX IMVI melanoma 107% | SK-MEL-28 melanoma 117% | SK-MEL-2 melanoma 103% | EKVX NSCLC 113% | SN12C renal 99.2% | UO-31 renal 84.9% | TK-10 renal 106% | ACHN renal 95.6% | CAKI-1 renal 94.6% | A498 renal 129% | CCRF-CEM leukemia 104% | MOLT-4 leukemia 107%

O=C1/C(=C/c2ccc(F)cc2)COc2ccc(O)cc21
inactive: HCT-15 colon 60.7% | HT29 colon 48.7% | SNB-75 CNS 83.7% | SNB-19 CNS 90.4% | U251 CNS 60.8% | SK-MEL-5 melanoma 98.5% | UACC-62 melanoma 85.2% | LOX IMVI melanoma 22.5% | SK-MEL-28 melanoma 103% | SK-MEL-2 melanoma 114% | EKVX NSCLC 101% | SN12C renal 78.4% | UO-31 renal 64.5% | TK-10 renal 100% | ACHN renal 87.7% | CAKI-1 renal 75.8% | A498 renal 111% | MOLT-4 leukemia 51.7%
active: CCRF-CEM leukemia 5.18%

COc1cc(-c2cc(-c3cccs3)c(C#N)c(N3CCOCC3)n2)cc(OC)c1OC
inactive: HCT-15 colon 25.2% | HT29 colon 22.2% | SNB-75 CNS 69.2% | SNB-19 CNS 95.2% | U251 CNS 52.9% | SK-MEL-5 melanoma 45.7% | UACC-62 melanoma 63.6% | LOX IMVI melanoma 81.5% | SK-MEL-28 melanoma 91.4% | SK-MEL-2 melanoma 95.6% | EKVX NSCLC 88.1% | SN12C renal 77.9% | UO-31 renal 58.9% | TK-10 renal 92.5% | ACHN renal 71.2% | CAKI-1 renal 66.5% | A498 renal 66.4% | CCRF-CEM leukemia 38.8% | MOLT-4 leukemia 28.3%

Oc1c(Cl)cc(Cl)c2ccc(Cn3cc(-c4cc(C(F)(F)F)cc(C(F)(F)F)c4)nn3)nc12
inactive: HCT-15 colon 12.5% | HT29 colon 53.4% | SNB-75 CNS 62.3% | SNB-19 CNS 94% | U251 CNS 105% | SK-MEL-5 melanoma 92.6% | UACC-62 melanoma 64.8% | SK-MEL-28 melanoma 46% | SK-MEL-2 melanoma 89.9% | EKVX NSCLC 80.9% | SN12C renal 65.4% | UO-31 renal 57% | TK-10 renal 96.7% | ACHN renal 11.4% | CAKI-1 renal 13.8% | A498 renal 103%
active: LOX IMVI melanoma -10.3% | CCRF-CEM leukemia 4.83% | MOLT-4 leukemia 2.95%

COc1cc(OC)c2sc(-c3ccc(-n4cncc4-c4ccc(OC)c(OC)c4)cc3)nc2c1
active: CAKI-1 renal 8.81%
inactive: HCT-15 colon 17.8% | HT29 colon 35.1% | SNB-75 CNS 87.1% | SNB-19 CNS 67.1% | U251 CNS 46% | SK-MEL-5 melanoma 22.5% | UACC-62 melanoma 53.4% | SK-MEL-28 melanoma 71.8% | SK-MEL-2 melanoma 33.5% | EKVX NSCLC 54.7% | SN12C renal 72.3% | UO-31 renal 25.5% | TK-10 renal 71.9% | ACHN renal 38.7% | A498 renal 56.3% | CCRF-CEM leukemia 53.2% | MOLT-4 leukemia 33.6%

CN(C)CC(=O)Nc1ccc2ncnc(Nc3ccc(Oc4cccc(C(F)(F)F)c4)c(Cl)c3)c2c1
inactive: SNB-75 CNS 87.2% | SNB-19 CNS 70.3% | U251 CNS 36.2% | SK-MEL-5 melanoma 66.5% | UACC-62 melanoma 88.2% | SK-MEL-28 melanoma 78% | SK-MEL-2 melanoma 92.1% | EKVX NSCLC 28.9% | SN12C renal 60% | TK-10 renal 46.9% | ACHN renal 23.1% | CAKI-1 renal 35.7% | A498 renal 12.1% | CCRF-CEM leukemia 48.3% | MOLT-4 leukemia 50.8%
active: HCT-15 colon 1.59% | HT29 colon 2.56% | LOX IMVI melanoma -93% | UO-31 renal -3.49%

Brc1ccc2[nH]cc(-c3nonc3-c3c[nH]c4ccccc34)c2c1
inactive: HCT-15 colon 19.5% | HT29 colon 11.2% | SNB-75 CNS 46.5% | SNB-19 CNS 63.8% | U251 CNS 43.3% | SK-MEL-5 melanoma 59.7% | UACC-62 melanoma 39.2% | SK-MEL-28 melanoma 77.6% | SK-MEL-2 melanoma 54% | EKVX NSCLC 28.4% | SN12C renal 57.1% | UO-31 renal 30.4% | TK-10 renal 41.7% | ACHN renal 34.2% | CAKI-1 renal 25.3% | A498 renal 43% | CCRF-CEM leukemia 38.8% | MOLT-4 leukemia 27%
active: LOX IMVI melanoma 2.2%

Cn1cccc1C(=O)C1C(c2cccc([N+](=O)[O-])c2)C2C3CCCCC3CN2C12C(=O)Nc1ccc(Cl)cc12 (centres undefined)
inactive: HCT-15 colon 41.7% | HT29 colon 41.9% | SNB-75 CNS 37.4% | SNB-19 CNS 53.2% | U251 CNS 53.8% | SK-MEL-5 melanoma 64.5% | UACC-62 melanoma 60.1% | LOX IMVI melanoma 37.3% | SK-MEL-28 melanoma 83.2% | SK-MEL-2 melanoma 66.5% | EKVX NSCLC 46.4% | SN12C renal 59.4% | UO-31 renal 45.5% | TK-10 renal 103% | ACHN renal 59.9% | CAKI-1 renal 17.4% | A498 renal 86% | MOLT-4 leukemia 28%

N=C(N)c1ccc(-c2ccc(-c3ccc(Cl)cc3)s2)nc1
inactive: SNB-75 CNS 95.8% | SNB-19 CNS 49.9% | SK-MEL-5 melanoma 82.8% | UACC-62 melanoma 89.9% | SK-MEL-28 melanoma 108% | EKVX NSCLC 59.1% | SN12C renal 52.5% | UO-31 renal 44.6% | TK-10 renal 103% | A498 renal 84.5%
active: HCT-15 colon -78.1% | HT29 colon -38.1% | U251 CNS -68.1% | PC-3 prostate -75.3% | ACHN renal -75.9% | CAKI-1 renal -65% | CCRF-CEM leukemia -45.8% | MOLT-4 leukemia -57.8%
